Source: PubChem BioAssay (several laboratories)
PfHsp40 rescue: compounds rescuing yeast from Plasmodium falciparum HSP40 toxicity. S. cerevisiae expressing PfHsp40, growth rescue, ATP luminescence. growth rescue, % at 12.5 µM. 340,000 tested, 0.68% active. AID 504582; in the data active = growth rescue above about 28%, passing the limit was not always enough; inconclusive = no clear call, values can overlap the other calls;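 also: yeast W303a lacking pdr1 and pdr3 grown in galactose medium; growth measured after three days at 30 °C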
BoNT F protease: inhibitors of Botulinum neurotoxin F light chain protease | Multiplex microsphere protease cleavage assay, flow cytometry | inhibition, % at 10 µM | 360,000 tested, 0.22% active | AID 588497; in the data active = inhibition above about 35%, passing the limit was not always enough; inconclusive = no clear call, values can overlap the other calls; also: plate controls were buffer without enzyme for full effect and enzyme alone for no effect
MazF activator: activators of E. coli MazEF toxin-antitoxin RNase; 350,000 tested, 0.32% active; activation, % at 20 µM; FAM/BHQ RNA-DNA oligo cleavage fluorescence, 5 h; P0AE70; AID 504720; in the data active = activation above about 50%
Target sequence (P0AE70 whole entry, looked up): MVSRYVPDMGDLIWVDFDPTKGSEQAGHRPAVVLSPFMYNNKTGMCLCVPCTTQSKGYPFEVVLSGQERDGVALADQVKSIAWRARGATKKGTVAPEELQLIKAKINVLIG
Bead autofluor: flagged as autofluorescent in microsphere protease counterscreen; compound autofluorescence counterscreen, microsphere flow cytometry; active compounds read high; fluorescence intensity (test concentration not listed); 360,000 tested, 3.1% active; in the data active = fluorescence intensity above about 16000; inconclusive = no clear call, values can overlap the other calls
BoNT A protease: inhibitors of Botulinum neurotoxin A light chain protease | multiplex microsphere protease substrate cleavage, flow cytometry | inhibition, % at 10 µM | 360,000 tested, 0.17% active | AID 588499; also: plate controls were buffer without enzyme for full effect and enzyme alone for no effect
Anthrax LF prot: blocks Bacillus anthracis lethal factor protease; P15917; multiplex microsphere protease cleavage assay, LF; inhibition, % at 10 µM; 360,000 tested, 0.12% active; also: plate controls were buffer without enzyme for full effect and enzyme alone for no effect
* hit, by the source's call; i = inactive; ? = inconclusive; . = no result given. The list is not random: actives were taken first. Their share in the collection is about 4.3%. Rule as the data show it, unless noted: active = inhibition above about 30%; inconclusive = no clear call, values can overlap the other calls; inactive = below that.

SMILES | PfHsp40 rescue | BoNT F protease | MazF activator | Bead autofluor | BoNT A protease | Anthrax LF prot
CCOc1ccc(-c2csc(NC(=O)C3CCCO3)n2)cc1 (stereo unspecified) | 1.2 | -3.4 | -6.0 | 21480* | -2.1 | -0.9
CCCC(=O)Nc1ccc(S(=O)(=O)N2CCc3ccccc32)cc1 | . | 6.1 | -5.2 | 4072 | 0.4 | -4.9
Cc1cc(C)cc(-n2nnnc2-c2cn(C)nc2C(F)(F)F)c1 | -1.0 | -4.8 | 2.5 | 3287 | 0.4 | 1.6
CC(=O)Nc1nonc1-c1ccccc1 | 0.0 | -2.7 | -1.8 | 20934* | ? | 0.1
CCCCCCCCOC(=O)CCn1[nH]c(=O)c2ccccc2c1=O | 199.6* | 4.0 | 1.5 | 2753 | -0.3 | -1.8
C=CCN1CCc2cc(O)c(O)cc2C(c2ccccc2)C1 (stereo unspecified) | -1.5 | -16.9 | -0.2 | 5980 | -1.3 | 3.3
Cc1ccc(NCCCCO)cc1C | -1.1 | 3.1 | 5.6 | 4767 | 0.2 | -11.0
COc1ccc2c(c1)SCC(=O)N2C | 0.3 | -2.2 | 3.4 | 21232* | -4.8 | 2.1
COC(=O)Nc1ccc(Oc2ccccc2)cc1 | 0.2 | -5.0 | -5.0 | 21537* | -6.0 | 0.7
CSc1ccc(/C=N/NC(=O)CN2CCN(Cc3ccc(Cl)cc3)CC2)cc1 | -1.6 | -3.1 | 95.3* | 2410 | -0.9 | -1.8
CC(=O)Nc1ccc(SCc2c(C)noc2C)cc1 | 1.4 | 27.2 | 2.6 | 3175 | -0.4 | 29.7*
Clc1ccc(-c2csc(-c3cccnc3)n2)s1 | 29.4* | -18.3 | 2.6 | 4441 | 0.2 | -8.2
CC(C)(C(=O)Nc1nccs1)c1ccccc1 | 0.0 | 2.3 | -25.6 | 3872 | 0.0 | -2.5
CCCCNc1c2c3c(cccc3n(C)c1=O)C(=O)c1ccccc1-2 | 8.3 | 49.8* | i | 8728 | 74.4* | 55.6*
CCOC(=O)c1nnn(-c2nonc2N)c1CSc1ccccc1 | -0.2 | 3.8 | 5.5 | 22923* | 0.7 | -0.7
NNC(=O)C1C(O)CCC2CN3CCc4c([nH]c5ccccc45)C3CC21 (stereo unspecified) | -1.4 | -3.6 | 5.7 | 4514 | -0.6 | -1.3
O=C(O)c1ccccc1NCN1C(=O)C2CC=C(Cl)CC2C1=O (stereo unspecified) | -0.4 | -4.4 | -6.9 | 24033* | -3.5 | -3.6
CCc1noc(C)c1C(=O)OCC(=O)c1ccc(NC(C)=O)cc1F | 0.8 | -4.3 | -15.7 | 3764 | 0.1 | -11.0
COc1cccc(C(=O)CN(C(=O)c2ccc(Cl)c(Cl)c2)N2C(=O)C3CCCCC3C2=O)c1 (stereo unspecified) | 2.9 | -3.1 | -2.3 | 17192* | -1.9 | -2.7
O=C(Sc1cccc2cccnc12)c1ccccc1Br | 119.0* | 1.9 | . | 5949 | 0.9 | 1.4
O=C1c2ccccc2C(=O)N1CCc1nc(-c2ccccn2)no1 | -1.1 | 5.3 | -0.3 | 21427* | 4.6 | -4.0
CC1CCC(C(=O)c2c(O)c3ccccc3oc2=O)CC1 (stereo unspecified) | -0.9 | 3.9 | -6.8 | 20872* | -0.3 | -0.6
CCCn1c(SCC(=O)N2CCCc3ccccc32)nc2c1c(=O)n(C)c(=O)n2C | -1.5 | -5.4 | -0.3 | 21086* | -1.5 | -3.5
NS(=O)(=O)c1ccc(NC(=O)Nc2ccc(C(F)(F)F)cc2)cc1 | . | ? | 7.6 | 4176 | -3.1 | -21.5
O=[N+]([O-])c1cccc(-n2nnnc2CNCc2ccccc2)c1 | -0.1 | 6.2 | 2.9 | 3329 | 0.0 | 0.4
SMILES | PfHsp40 rescue | BoNT F protease | MazF activator | Bead autofluor | BoNT A protease | Anthrax LF prot
N#Cc1nc(-c2cccs2)oc1N1CCN(c2ccccc2)CC1 | 5.7 | -4.7 | 2.2 | 20556* | -3.0 | -3.2
Cc1cc(Oc2nnnn2-c2ccccc2)ccc1Cl | 0.6 | 0.9 | -0.4 | 19957* | ? | -2.4
N#C/C(=C\c1c(Cl)cccc1Cl)c1nc2ccccc2[nH]1 | 10.9 | -6.2 | 7.5 | 4403 | -0.3 | 4.0
O=C(Nc1ccc(Cl)c(Cl)c1)C1C2C=CC3(O2)C1C(=O)N(CCN1CCCCC1)C3C(=O)NC1CCCCC1 (stereo unspecified) | -0.8 | 0.5 | 25.2 | 6118 | 0.1 | 1.4
c1ccc(Nc2ccccc2Nc2ccccn2)nc1 | -0.2 | -3.4 | 1.4 | 20926* | -0.8 | 0.6
COc1c(C)cc(C(O)c2ncc(-c3ccc(Cl)cc3)[nH]2)cc1C (stereo unspecified) | . | -4.1 | . | 3418 | -0.1 | -5.8
